# Shown are actives, neighbours in structure and some others; about 3.6% of the full set was active somewhere.
# MITF act: activators of MITF-driven TRPM1 promoter reporter, primary screen, cell-based, SK-MEL-5, luciferase, single point; SK-MEL-5 TRPM1-promoter luciferase, 24 h; % of positive control, neutral wells = 0; activation, % at 12.5 µM; hit rate 0.75% among 300,000;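 active = mean activation of at least 80% with every replicate also reaching 80%; inconclusive = mean reaches 80% but some replicate falls short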;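 also: 0% = neutral control wells and 100% = parthenolide positive control wells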
# esBAF inh: Bmi1 luciferase reporter increase in mESCs, primary screen, esBAF inhibitor project, mouse ES cells, Bmi1 luciferase knock-in, single point; AID 602393, 2012; 24 h; 100% = twice the neutral-well signal; reporter increase, % at 12.5 µM; hit rate 2% among 350,000; in the data active = activation above about 40%; inconclusive = no clear call, values can overlap the other calls;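 also: 0% = median of the plate's neutral control wells and 100% = double that signal; a rise in the Bmi1 reporter signal indicates esBAF inhibition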
# Wnt act: Wnt/beta-catenin pathway activators, primary screen, cell-based, plate reader, single point; Wnt/beta-catenin reporter cell assay, activator; activation, % at 9.35 µM; hit rate 1.2% among 300,000; AID 743398, 2014; in the data active = activation above about 30%, passing the limit was not always enough; inconclusive = no clear call, values can overlap the other calls;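 also: 0% = neutral control wells and 100% = positive control wells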
# PHOSPHO1 block: PubChem AID 1565; hit rate 1.1% among 290,000; recombinant PHOSPHO1, absorbance phosphatase assay; inhibition, % at 13.3 µM; Phosphoethanolamine/phosphocholine phosphatase (Homo sapiens), Q8TCT1; in the data active = inhibition above about 60%
# Target sequence (Q8TCT1 whole entry, looked up): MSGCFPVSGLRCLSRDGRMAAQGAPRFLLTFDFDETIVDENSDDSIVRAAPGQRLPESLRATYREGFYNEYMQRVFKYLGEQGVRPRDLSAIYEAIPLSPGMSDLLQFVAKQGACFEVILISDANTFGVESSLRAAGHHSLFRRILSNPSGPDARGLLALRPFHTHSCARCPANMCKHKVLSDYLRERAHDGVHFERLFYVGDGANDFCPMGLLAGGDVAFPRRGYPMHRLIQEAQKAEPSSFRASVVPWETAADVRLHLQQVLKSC
# A3G deaminase: APOBEC3G DNA deaminase inhibitors, primary screen, biochemical, fluorescence, single-stranded DNA substrate, uHTS. recombinant A3G, ssDNA deamination FAM/TAMRA fluorescence. hit rate 0.28% among 330,000. AID 493012, 2011. inhibition, % at 20 µM;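 active = inhibition of at least 40% at 20 µM, with no more than 30% in the related APOBEC3A deaminase screen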;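 also: plate controls were DMSO wells with A3G for no effect and wells lacking A3G enzyme for full effect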
# Target sequence (Q9HC16 whole entry, looked up): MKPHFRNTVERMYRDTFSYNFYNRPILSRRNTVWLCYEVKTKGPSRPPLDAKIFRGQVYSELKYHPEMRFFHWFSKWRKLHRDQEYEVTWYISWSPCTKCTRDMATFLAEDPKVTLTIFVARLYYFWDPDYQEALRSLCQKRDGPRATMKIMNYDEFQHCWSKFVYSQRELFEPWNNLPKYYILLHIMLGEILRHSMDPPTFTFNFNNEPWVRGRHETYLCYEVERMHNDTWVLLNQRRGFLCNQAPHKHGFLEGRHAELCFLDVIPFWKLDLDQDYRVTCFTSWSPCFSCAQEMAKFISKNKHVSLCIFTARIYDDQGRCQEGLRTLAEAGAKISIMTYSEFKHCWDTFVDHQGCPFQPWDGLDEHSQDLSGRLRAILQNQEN
# APOBEC3A inh: APOBEC3A ssDNA deaminase inhibitors, primary screen, selectivity assay for APOBEC3G inhibitor project, biochemical, FAM/TAMRA oligo cleavage fluorescence; recombinant A3A, FAM/TAMRA ssDNA deamination fluorescence; hit rate 0.41% among 330,000; inhibition, % at 20 µM; AID 493011, 2011; DNA dC->dU-editing enzyme APOBEC-3A (Homo sapiens), P31941;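 active = at least 40% inhibition at 20 µM here, with at most 30% in a related deaminase screen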;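 also: plate controls were A3A with DMSO for no effect and wells lacking A3A enzyme for full effect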
# The depositor's hits bear a star; ? = inconclusive; . = not tested or not shown.
SMILES,MITF act,esBAF inh,Wnt act,PHOSPHO1 block,A3G deaminase,APOBEC3A inh
CO[C@@H]1CN(C)C(=O)c2cc(NC(=O)NC3CCCCC3)ccc2OC[C@H](C)NC[C@H]1C,.,-2.0,.,.,.,.
CCC(=O)Nc1ccc2c(c1)C(=O)N(C)C[C@H](OC)[C@H](C)CN(CCc1ccccc1)[C@H](C)CO2,.,-2.2,.,.,.,.
COc1cccc(N=c2oc3ccccc3cc2-c2nc3ccccc3[nH]2)c1,-11.0,-18.3,46.7*,-26.5,-3.1,-3.3
O=C(Nc1nc(-c2ccccn2)cs1)C12CC3CC(CC(O)(C3)C1)C2,41.5,.,40.0*,23.3,-3.4,-2.3
COc1cccc(-c2nc(-c3ccc(Br)o3)no2)c1,51.0,.,45.4*,33.4,-0.9,-4.8
CCCSc1nc(N)nc(-c2cccs2)c1C#N,75.7,47.7*,.,11.5,-3.4,-2.0
O=C(O)CCC(=O)N1CCN(c2nc3ccccc3s2)CC1,-9.1,0.0,7.0,-22.1,-8.7,-5.3
O=C(Nc1ccc(Oc2cccnc2)cc1)c1ccccc1F,74.1,60.3*,18.4,17.6,-7.3,1.1
COCCn1nnnc1C(c1cc2c(C)cc(C)cc2[nH]c1=O)N1CCCCCC1 (stereo not given),-5.1,-2.5,.,-17.9,6.8,4.2
Cc1ccc(NC(=O)COC(=O)c2ccccc2Nc2ccccc2)cc1,8.0,.,-1.0,-8.6,-5.2,-0.5
Cc1ccc(OCc2cc(C(=O)N3CC4C[C@@H]5CC3C[C@H](C4)C5)no2)cc1C,109.9*,51.8*,19.7,33.4,-7.8,-3.3
Cc1ccc(C(=O)NNC(=O)c2cccc(C)c2)cc1,40.7,41.5*,.,24.1,-5.0,-2.0
Cc1nc2cc(OCc3cc(C(=O)NC(C)c4cnn(C)c4)no3)ccc2s1 (stereo not given),30.1,.,5.4,57.6,-9.4,-3.5
CSc1ccc(C2c3[nH]c4ccccc4c3CCN2C(=O)c2ccnn2C)cc1 (stereo not given),31.3,.,42.4*,2.3,-8.1,4.2
O=C(Cc1ccncc1)NCC[C@H]1CC[C@H](NC(=O)Nc2ccc(Cl)cc2)[C@H](CO)O1,.,-1.8,.,.,.,.
O=C1C(SCCO)=C(SCCO)C(=O)c2ccccc21,-111.1,-45.3,-0.6,.,73.3*,-7.5
O=C(NNS(=O)(=O)c1ccccc1)C1CCN(S(=O)(=O)c2ccccc2)CC1,11.6,2.3,42.3*,16.9,-3.8,-0.2
O=C(Cc1ccccc1)Nc1nnc(-c2cccs2)s1,77.2,51.6*,27.2,-6.8,-3.4,-1.1
CC(=O)Nc1ccc(N=Nc2c(C)[nH]n(C(N)=S)c2=O)cc1,5.7,49.2*,12.7,53.6,-5.1,-1.9
COc1ccc2oc(C(=O)Nc3nc4ccc(S(C)(=O)=O)cc4s3)c(C)c2c1,19.0,2.1,-0.5,.,-6.5,-1.8
Cc1ccc(Nc2nc(N)nc(COC(=O)C3=COCCO3)n2)cc1,95.0*,36.8,?,.,-3.5,-4.3
CCNC(=O)C[C@H]1CC[C@@H]2[C@H](COc3ccc(NC(=O)Nc4ccc(Cl)cc4)cc3C(=O)N2C)O1,.,3.2,.,.,.,.
Oc1ccc(Nc2nc(-c3cccnc3)cs2)cc1,.,38.9,.,20.1,-3.9,-4.7
Cc1ccc(Nc2nc(CSc3nnnn3C)cs2)cc1,74.9,61.3*,29.6,10.7,-6.0,-5.9
COCCNC(=O)C[C@H]1C[C@@H]2c3cc(NC(=O)C4CCC4)ccc3O[C@@H]2[C@H](CO)O1,.,-7.9,.,.,.,.
SMILES,MITF act,esBAF inh,Wnt act,PHOSPHO1 block,A3G deaminase,APOBEC3A inh
CN(CC(=O)Nc1ccccc1Br)C(=O)COc1ccc2ccccc2c1,-15.3,41.1*,1.0,.,-6.1,-6.1
Cc1cc(O)c(N=Nc2ccc(C(=O)O)cc2)cc1C,17.1,67.2*,17.1,.,.,.
COc1ccc2cc(C3=CC(=O)CC(C)(C)C3=O)ccc2c1,.,123.9*,0.5,.,.,.
CC(=O)N1N=C(c2ccc(C)cc2)CC1c1ccc2c(c1)OCO2 (stereo not given),.,100.2*,?,14.7,-5.6,-0.4
O=C(O)/C=C/c1ccc(O)cc1,-7.2,-2.5,-1.8,.,-2.8,3.6
N#Cc1c2n(c(=S)n(-c3ccccc3)c1=O)CCCCC2,-4.6,-7.2,-6.6,63.8*,-6.2,-4.0
COc1cccc(NC(=S)N/N=C2\CC3CCC2(C)C3(C)C)c1 (stereo not given),24.9,53.6*,4.2,35.8,-1.0,1.0
Cc1cc(C(=O)Nc2cc(C(C)(C)C)on2)c(C)o1,89.2*,63.4*,42.2*,33.4,-5.2,-0.5
C[C@H]1CN([C@@H](C)CO)S(=O)(=O)c2ccc(C3=CCCC3)cc2O[C@@H]1CN(C)C(=O)c1ccccc1,.,-1.1,.,.,.,.
C[C@H]1CCCCO[C@H](CN(C)C(=O)c2ccncc2)[C@@H](C)CN([C@@H](C)CO)C(=O)c2cc(NC(=O)CCC(F)(F)F)ccc2O1,.,0.5,.,.,.,.
O=C(Nc1ccc(F)cc1)Nc1ccc2c(c1)OCO2,104.4*,65.8*,27.2,30.1,-1.5,0.9
CCCNC(=O)[C@@H]1[C@@H](CO)[C@@H]2Cn3c(ccc(C4=CCCC4)c3=O)[C@H]1N2C(=O)CC1CC1,.,-0.3,.,.,.,.
Cc1c(C(=O)Nc2nccs2)oc2ccccc12,.,69.9*,79.6*,.,.,.
CN(C)c1ccc(-c2ccc3c(=O)c4ccccc4n(C)c3c2)cn1,26.7,48.7*,36.4*,-24.2,-9.7,-4.0
O=C(C[C@H]1C=C[C@@H](NC(=O)Nc2cc(F)ccc2F)[C@H](CO)O1)Nc1ccc(-c2ccccc2)cc1,.,19.0,.,.,.,.
Cc1ccnc(NC(=O)c2cc([N+](=O)[O-])cc([N+](=O)[O-])c2)c1,-19.4,.,-0.2,64.7*,-7.9,-0.5
Cc1ccc(C)c(NS(=O)(=O)c2ccc3c(c2)NC(=O)CCS3)c1,0.2,5.9,-1.9,27.9,-2.7,-0.6
CCn1c(SCc2nc3ccccc3[nH]2)nnc1-c1ccc(OC)cc1,2.8,3.3,.,77.9*,-7.6,0.4
COc1ccc(OCc2nn3c(Cn4cnc5ccccc54)nnc3s2)cc1,-14.1,14.0,.,81.0*,7.9,-2.2
C[C@H]1CN([C@@H](C)CO)C(=O)c2cc(C3=CCCCC3)cnc2O[C@@H]1CN(C)C(=O)Nc1ccc(F)cc1,.,3.0,.,.,.,.
COc1cccc(Cn2cnc3c(N)c(C)c(C)cc32)c1,-5.9,-2.2,-10.8,44.8,-7.8,-5.4
CN(C)CCCNC(=O)[C@H]1[C@H](CO)[C@H]2Cn3c(ccc(C4=CCCC4)c3=O)[C@H]2N1CCC(F)(F)F,.,4.7,.,.,.,.
Cc1cccc(CNC(=O)c2ccc3nc(Cc4ccccc4F)oc3c2)n1,?,-1.0,22.8,37.6,-1.1,-1.6
